System: Vero E6 infected with SARS-CoV-2
Experiment: inhibition of SARS-CoV-2 cytopathic effect; higher = more antiviral protection, active = above 15
Conditions: 48 h

Measured: inhibition of SARS-CoV-2 cytopathic effect

Nn1cnc2cc3ccccc3cc2c1=O [centazolone]
inactive: 1 nM -0.59% | 8.33 nM 0.85% | 100 nM 0.4% | 833.33 nM -1.41% | 10000 nM 0.93%

NC(=O)c1ncn([C@@H]2O[C@H](CO)[C@@H](O)[C@H]2O)c1O [mizoribine]
inactive: 1 nM -1.24% | 8.33 nM -0.82% | 100 nM 0.9% | 833.33 nM 0.29% | 10000 nM -1.77%

CCCCCCCCCCCCCCC[C@@H](O)[C@@H](N)CO [safingol]
inactive: 1 nM 3.01% | 8.33 nM 0.67% | 100 nM 1.42% | 833.33 nM 2.02% | 10000 nM -4.84%

COc1ccc(-c2cc(=O)c3c(OC)c(OC)c(OC)c(OC)c3o2)cc1 [tangeritin]
inactive: 1 nM 2.13% | 8.33 nM 0.56% | 100 nM -0.23% | 833.33 nM 0.3% | 10000 nM -0.52%

CC(=O)OCC(=O)[C@@]1(OC(C)=O)[C@@H](C)C[C@H]2[C@@H]3C[C@H](F)C4=CC(=O)C=C[C@]4(C)[C@@]3(F)[C@@H](O)C[C@@]21C [diflorasone-diacetate]
inactive: 1 nM 3.78% | 8.33 nM 2.43% | 100 nM 1.22% | 833.33 nM 0.13% | 10000 nM 1.53%

O=C(CCBr)N1CC[N+]2(CC1)CC[N+]1(CCN(C(=O)CCBr)CC1)CC2 [spirobromin]
inactive: 1 nM -0.01% | 8.33 nM -0.86% | 100 nM -0.61% | 833.33 nM -2.75% | 10000 nM -3.3%

O=C(O)c1ccc(S(=O)(=O)N(Cc2ccc(OC(F)(F)F)cc2)c2ncc(C(F)(F)F)cc2Cl)cc1
inactive: 1 nM 1.52% | 8.33 nM -0.05% | 100 nM 1.73% | 833.33 nM 1.99% | 10000 nM 4.63%

Reference: the supplement of paper PMC13380429
